Counter-ions that a name gives are not always drawn.
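Also: Hoechst-stained nuclei counted by automated confocal imaging of four fields per well in 384-well plates, with the robust Z-score based on the per-plate DMSO median and robust SD.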

The experiment concerns HeLa. Description: nuclear count per well, robust Z-score vs DMSO; higher = more cells (less toxicity). The following applies: 10 µM; 6 h.
With `Oc1ncnc2[nH]ncc12` [Allopurinol], the “nuclear count per well” value was found to be 0.829.
Turning to `Nc1ncnc2c1c(I)cn2[C@@H]1O[C@H](CO)[C@@H](O)[C@H]1O` [5-Iodotubercidin], the “nuclear count per well” value is -7.72.
The value for `COc1cc(C(=O)NS(=O)(=O)c2ccccc2C)ccc1Cc1cn(C)c2ccc(NC(=O)OC3CCCC3)cc12` [Zafirlukast] was 0.673; that for `CO[C@H]1C[C@@H]2CC[C@@H](C)[C@@](O)(O2)C(=O)C(=O)N2CCCC[C@H]2C(=O)O[C@H]([C@H](C)C[C@@H]2CC[C@@H](OC(=O)C(C)(CO)CO)[C@H](OC)C2)CC(=O)[C@H](C)/C=C(\C)[C@@H](O)[C@@H](OC)C(=O)[C@H](C)C[C@H](C)/C=C/C=C/C=C/1C` [Temsirolimus] was 0.576.
Then `O=C(O)c1cc(-c2ccccc2)nc2ccccc12` [Cincophen], with 0.414; and `C=C(c1ccc(C(=O)O)cc1)c1cc2c(cc1C)C(C)(C)CCC2(C)C` [Bexarotene], with -0.918; and `COC(=O)[C@H](c1ccccc1Cl)N1CCc2sccc2C1` [Clopidogrel Hydrogen Sulfate], with -0.543.
`Nc1nc(NC2CC2)c2ncn([C@H]3C=C[C@@H](CO)C3)c2n1` [Abacavir Sulfate]: the “nuclear count per well” value was -1.42.
Then `CCOC(=O)[C@H](CCc1ccccc1)N[C@@H](C)C(=O)N1[C@H](C(=O)O)C[C@@H]2CCC[C@@H]21` [Ramipril], with -0.209; and `CN/C(=N\CCSCc1nc[nH]c1C)NC#N` [Cimetidine], with 0.352.

The record behind these values is the supplement of paper PMC9844399.
